Compound activity (PubChem)
MCF10A rereplic: DNA re-replication induction in MCF 10a cells | MCF 10A DNA re-replication, Hoechst nuclear intensity, 48 h | Potency, µM (series often up to 46.1 µM), inactives show at the top dose activity, positive = re-replication, hits mostly activators | actives 2.9% (n = 350,000); further: potency means the concentration at half of the fitted maximal effect; % of control where 0% means no effect; nearly all actives have a fitted effect of over 50% in size
SW480 rereplic: induces DNA re-replication in SW480 colon adenocarcinoma cells | SW480 DNA re-replication, Hoechst DNA content imaging, 48 h | Potency, µM (highest dose often 46.1 µM), without a hit: top-dose re-replication activation, usual class: activators | actives 1.8% (n = 340,000); further: potency means the concentration at half of the fitted maximal effect; % of control where 0% means no effect; nearly all actives have a fitted effect of over 55% in size
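Image-based DNA-content assay: after two days of treatment, nuclei were labelled with the DNA dye Hoechst and imaged, and hits were compounds raising the count of nuclei showing high fluorescence intensity.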
RORg inh: ROR gamma (mouse) transcription inhibition | P51450 | Drosophila S2 Gal4-RORgamma UAS-luciferase reporter, 20 h | Potency, µM (series often up to 53.6 µM), without a hit: at the highest dose activity change, negative = inhibition, actives largely listed as inhibitors | actives 5.4% (n = 310,000); further: potency means the concentration at half of the fitted maximal effect; on the % scale 0 is the no-effect control and ±100 the full control effect; nearly all actives have a fitted effect of over 60% in size
Target sequence (P51450 whole entry, looked up, the tested form may be a part): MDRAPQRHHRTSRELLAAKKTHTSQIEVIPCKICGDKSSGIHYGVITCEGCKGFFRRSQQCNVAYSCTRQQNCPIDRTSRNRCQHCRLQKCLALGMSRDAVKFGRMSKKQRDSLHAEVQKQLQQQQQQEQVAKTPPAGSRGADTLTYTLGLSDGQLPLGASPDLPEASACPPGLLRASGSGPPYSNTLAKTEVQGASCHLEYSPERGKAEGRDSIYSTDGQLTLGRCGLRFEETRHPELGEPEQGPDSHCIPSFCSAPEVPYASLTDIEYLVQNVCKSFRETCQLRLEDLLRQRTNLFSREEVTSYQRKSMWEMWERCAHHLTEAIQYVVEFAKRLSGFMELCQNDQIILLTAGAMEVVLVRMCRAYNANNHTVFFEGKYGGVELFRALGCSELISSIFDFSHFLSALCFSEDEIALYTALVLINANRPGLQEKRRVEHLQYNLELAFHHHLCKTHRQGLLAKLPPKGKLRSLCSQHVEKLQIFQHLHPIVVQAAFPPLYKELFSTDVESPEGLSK
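Schneider cells (Drosophila), stable Gal4 DBD–ROR gamma + UAS-luc; 1 hr cmpd preincubation; Cu2+ induction 700 uM final; 20 hr ambient; luminescence.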
Gal4-VP16 FLuc: Gal4-VP16 reporter inhibition counter-screen | Drosophila S2 Gal4-VP16 UAS-luciferase, luminescence, 20 h | Potency, µM (highest dose often 53.6 µM), for the others: top-dose activity, negative = inhibition, usual class: inhibitors | actives 3.5% (n = 310,000) | AID 2546;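 further: Gal4-VP16 expression switched on by copper sulfate through the metallothionein promoter; potency means the concentration at half of the fitted maximal effect; on the % scale 0 is the no-effect control and ±100 the full control effect; nearly all actives have a fitted effect of over 50% in size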
IL1B secr inh: blocks inflammasome-driven IL-1 beta release; activity change, % at 57.5 µM; THP-1 LPS/ATP IL-1B secretion, AlphaLISA, 16 h; stronger effect = lower value; actives 4.7% (n = 360,000); AID 743279; in the data active means activity change below about -50%; inconclusive means mostly about -30% to -49%; further: on the % scale 0 is the no-effect control and ±100 the full control effect
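THP-1 cells pretreated 1 hr with compounds (up to 57.5 uM final), then stimulated with LPS (250 ng/mL final) plus ATP (1.25 mM final); secreted IL-1B measured by AlphaLISA after 16 hr, decreased signal indicating inhibition.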
Starred values were filed as active, the others as inactive; i = inactive; ? = inconclusive; · = not tested or not shown; [ ] = another dose, or the depositor's remark. In the library only some 11% were active in any assay of this set; here they are far more common. Unless noted, the call rests on the fitted dose curve; in most records, active means well fitted curve in the direction sought with a large enough effect; inconclusive means small, poorly fitted or top-dose-only effect, or another doubt; inactive means no such curve, though single readings can be large; an effect the other way counts as inactive or inconclusive.

SMILES | MCF10A rereplic | SW480 rereplic | RORg inh | Gal4-VP16 FLuc | IL1B secr inh
C=CCC(=O)NC1CC(C)(C)Cc2c1cnn2-c1ccccc1C (configuration not stated) | -2% | -33% | 2% | 2% | 9
CCCN(CCC)c1ccc(/C=C/c2ccc3cc(OCC)ccc3n2)cc1 | ? | 2.1µM* | 11% | -8% | 3
CCc1ccc(N=C2NC(=O)/C(=C/c3cc(Br)c(OCC(=O)O)c(OC)c3)S2)cc1 | ? | -61%[1.84 µM] | ? | -12% | 36
COc1ccc2c(c1)OC[C@H]1[C@H]2N2C(=O)c3cc(OC)ccc3NC(=O)[C@@]2(C)[C@H]1c1ccccc1 | 16µM* | ? | · | · | 0
CCN1CCN(CCNC(=O)c2ccc(CS(=O)c3ccc(Br)cc3)o2)CC1 (configuration not stated) | ? | ? | -23% | -1% | 19
O=C(/C=C/c1ccccc1[N+](=O)[O-])OCC(=O)N1CCN(c2ccccc2)CC1 | · | · | · | · | 3
COc1ccc([C@H]2CC(=O)C=C(c3ccc(CNC(=O)OC(C)(C)C)cc3)C2)cc1 | ? | 8% | · | · | -8
CC(=O)c1ccc(NC2=C(N3CCOCC3)C(=O)c3ccccc3C2=O)cc1 | 0% | 3% | -42% | 17% | -76*
CCC(CC)CN1CCC(CN2C(=S)NC[C@@H]2[C@@H](C)CC)CC1 | 9% | -2% | · | · | -2
O=C(c1ccco1)N1CCN(C(=O)c2cc(-c3ccccc3)nc3ccccc23)CC1 | 8% | 3% | 29% | 11% | 0
COc1cccc(/C=N/NC(=S)Nc2cccc(C(=O)O)c2)c1O | 1% | 9% | ? | -22% | 34
Cc1ccc(CCc2nnc(SCC(=O)Nc3ccccc3Cl)n2-c2ccccc2)o1 | ? | ? | ? | -3% | -64*
COc1ccc(S(=O)(=O)NC(CC(=O)NCC2CCCO2)c2ccco2)cc1 (configuration not stated) | 1% | -2% | 29% | 22µM* | -6
CC(C)(C)C(=O)NC(=S)NCCc1ccccc1 | 3% | -2% | 8.9µM* | ? | ?
COc1ccc(N(CC(=O)NCCSCc2ccco2)S(=O)(=O)c2ccccc2)cc1Cl | 23% | 28% | 17% | ? | -3
CSc1ccc(/C=N/N2CCN(C)CC2)cc1 | 13% | -16% | -4% | -2% | -1
CCOc1ccc(-c2c(C(=O)N/N=C/c3cccs3)nnn2-c2nonc2N)cc1 | ? | -2% | 2.2µM* | 6.3µM* | 0
CN1CC[C@]2(CCN3CCc4c(oc5ccccc45)[C@@H]3C2)N(C)C1=O | 11% | -2% | · | · | 25
CCC(C)N(C(=O)Cn1nnc(-c2ccc(F)cc2)n1)C1CCS(=O)(=O)C1 (configuration not stated) | 0% | -11% | -1% | 4% | -1
COC(=O)[C@@]1(Cc2ccc(OC)cc2)[C@H]2c3cc(C(=O)N4CCCC4)n(Cc4nc5ccccc5[nH]4)c3C[C@H]2CN1C(=O)c1ccccc1 | · | · | ? | 25% | ·
Cc1noc(C)c1C(=O)N1CCC1(C)C(=O)NS(=O)(=O)c1cccc(Cl)c1 (configuration not stated) | · | · | · | · | 0
Cc1c(C(=O)N2CCC(Cc3ccccc3)CC2)cccc1[N+](=O)[O-] | ? | 2% | 1% | 5% | -104*
CCn1c(SC)nc2c(c1=O)SC(C)C2 (configuration not stated) | 21µM* | -17% | 22% | 3% | 6
O=C(NCC1CC1(Cl)Cl)Nc1ccc(Cl)c(Cl)c1 (configuration not stated) | 18µM* | ? | ? | -23% | -95*
COc1ccc2nc(NC(C)=O)sc2c1 | 16% | -4% | 2% | -1% | -12
SMILES | MCF10A rereplic | SW480 rereplic | RORg inh | Gal4-VP16 FLuc | IL1B secr inh
CCOc1ccccc1NC(=O)COc1cccnc1[N+](=O)[O-] | -19% | 11% | · | · | 7
Cc1onc(-c2c(Cl)cccc2Cl)c1C(=O)NC(=S)N1CCOCC1 | -7% | 10% | 0.16µM* | 0.71µM* | 38
CC(C)(C)C(=O)Oc1ccc2cc(-c3ccc4ccccc4n3)c(=O)oc2c1 | 6.5µM* | 23µM* | -17% | ? | 41
CCOc1ccc(CN2CCCC(CO)(Cc3ccccc3F)C2)cc1 (configuration not stated) | ? | -17% | -17% | -10% | -56*
N#CCC(=O)N/N=C\c1ccccc1OC/C=C/c1ccccc1 | 183% | 16µM* | 1% | -2% | -28
COc1ccccc1[C@@H]1C(c2cccc(Cl)c2)=NN(c2ccc(Br)cc2)[C@H]1C(=O)N1CCOC1=O | ? | 3.3µM* | -1%[40.7 µM] | -4%[40.7 µM] | -8
Nc1ncnc2nc(SCC(=O)Nc3ccccc3F)[nH]c12 | ? | ? | 42% | -4% | 75
O=C(NCc1ccccn1)Nc1ccccc1Cl | ? | ? | 19% | 22% | -28
O=C(NNC(=O)c1cc2ccccc2o1)c1ccc(F)cc1 | 2% | -3% | · | · | -7
COC(=O)c1ccc(C2C(C#N)=C(N)Oc3cc(O)ccc32)cc1 (configuration not stated) | 1% | 4% | 35% | 4% | 0
COc1cc2cncc(Cc3ccc(Cl)cc3)c2cc1OC | 12% | ? | · | · | -11
CC(C)(CNC(=O)c1cccc(S(=O)(=O)Nc2ccc(Br)cc2)c1)N1CCOCC1 | ? | -3% | · | · | 4
Cc1cc(NC(=O)/C=C/c2ccccc2Cl)n(-c2nc3ccccc3[nH]2)n1 | 16µM* | ? | 1.8µM* | 1.3µM* | -6
Cc1ccc(-c2cc(C(=O)N3CCN(c4ccccc4O)CC3)c3ccccc3n2)cc1 | 15% | ? | · | · | ?
C=CCn1c(SCc2csc(C)n2)nc2sc3c(c2c1=O)CCC(C)C3 (configuration not stated) | 21µM* | -1% | ? | ? | -15
CCN(c1ccccc1)S(=O)(=O)c1ccc(C(=O)N(CCCN(C)C)c2nc3cc4c(cc3s2)OCO4)cc1 | -23% | ? | -43% | ? | -57*
CCOC(=O)/C(=C/C=C1\Sc2cc(OCC)c(OCC)cc2N1CC)C(C)=O | 20% | -2% | 16% | 1% | -2
COc1ccccc1-c1nnc(NC(=O)c2ccc(S(=O)(=O)N3CCCC3)cc2)o1 | 3% | ? | 0.71µM* | 0.89µM* | 0
c1ccc(CN2CCC(N3CCN(Cc4ccc5c(c4)OCO5)CC3)CC2)cc1 | 21µM* | -1% | 9% | 4% | -27
NC(=S)N/N=C/c1ccc(-c2ccc(SC(F)F)cc2)o1 | 17% | 6% | 0.5µM* | 1.1µM* | -30
CC1(C)CC(C(=O)Nc2ccccc2)C(=O)O1 (configuration not stated) | 1% | -98% | · | · | -11
CC(=O)N[C@H]1[C@H]([C@H](O)[C@H](O)CO)O[C@](O)(C(=O)O)C[C@@H]1O | 3% | -1% | · | · | -8
CC(C)(C)C(=O)Nc1sc2c(c1C#N)CCC2 | ? | 5% | 3% | -2% | 15
